According to PubChem BioAssay AID1159580 (chemical genetic matrix, 2015):
“And” between values parts separate entries of the source, which are not always exact repeats. Equal entries are not always repeated. About 2,000 (36%) of roughly 5,500 compounds were called active. Inconclusive results (about 18%) are left out. Rule as the data show it: active = normalized growth mostly below about 0.91 (no sharp cut-off); inconclusive = no clear call, values can overlap the other calls; inactive = mostly above about 0.92. Some of the results follow.

Assay: chemical genetic growth profiling, strain panel (AID 1159580);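 also: tested at 20 µM; growth read once vehicle control cultures reached saturation at 30 °C; 1 = growth at the plate median or of vehicle wells; lower values mean less growth of the strain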
Conditions: S. cerevisiae deletion strains, growth OD

Measured: normalized growth

CO[C@H]1CC(O[C@@H]2/C(C)=C/C[C@@H]3C[C@@H](C[C@]4(CC[C@H](C)[C@@H](C5CCCCC5)O4)O3)OC(=O)[C@@H]3C=C(C)/C(=N\O)[C@H]4OC/C(=C\C=C\[C@@H]2C)[C@]43O)O[C@@H](C)C1O (some centres undefined)
active: locus YBR231C, strain swc5, stronger effect = lower value 0.877 | locus YDL185W, strain tfp1, stronger effect = lower value 0.0713 | locus YDR137W, strain rgp1, stronger effect = lower value 0.39 | locus YDR159W, strain sac3, stronger effect = lower value 0.756 | locus YHR079C, strain IRE1, stronger effect = lower value 0.831
0.993 (inactive) and 0.435 (active): locus YHR030C, strain SLT2, stronger effect = lower value
inactive: locus YAL013W, strain DEP1, stronger effect = lower value 0.956 | locus YAL021C, strain ccr4, stronger effect = lower value 1.09 | locus YAL026C, strain drs2, stronger effect = lower value 1.02 | locus YAL030W, strain snc1, stronger effect = lower value 1.02 | locus YBL061C, strain skt5, stronger effect = lower value 0.989 | locus YBR009C, strain hhf1, stronger effect = lower value 1.03 | locus YBR021W, strain FUR4, stronger effect = lower value 0.952 | locus YBR023C, strain chs3, stronger effect = lower value 0.991 | locus YBR171W, strain sec66, stronger effect = lower value 0.988 | locus YBR229C, strain ROT2, stronger effect = lower value 0.992 | locus YBR279W, strain paf1, stronger effect = lower value 1.01 | locus YCL011C, strain gbp2, stronger effect = lower value 1 | locus YCL016C, strain dcc1, stronger effect = lower value 1.01 | locus YCL029C, strain bik1, stronger effect = lower value 0.984 | locus YCL061C, strain MRC1, stronger effect = lower value 1.02 | locus YCL069W, strain vba3, stronger effect = lower value 1.02 | locus YCR088W, strain abp1, stronger effect = lower value 1.02 | locus YDL005C, strain med2, stronger effect = lower value 1.02 | locus YDL035C, strain GPR1, stronger effect = lower value 0.949 | locus YDL040C, strain nat1, stronger effect = lower value 1.02 | locus YDL074C, strain BRE1, stronger effect = lower value 0.979 | locus YDL101C, strain DUN1, stronger effect = lower value 0.979 | locus YDL134C, strain PPH21, stronger effect = lower value 0.96 | locus YDL192W, strain arf1, stronger effect = lower value 0.989 | locus YDR001C, strain nth1, stronger effect = lower value 1.01 | locus YDR069C, strain doa4, stronger effect = lower value 1 | locus YDR101C, strain arx1, stronger effect = lower value 0.998 | locus YDR150W, strain NUM1, stronger effect = lower value 0.984 | locus YDR162C, strain NBP2, stronger effect = lower value 0.928 | locus YDR195W, strain ref2 0.883 | locus YDR297W, strain sur2, stronger effect = lower value 1.02 | locus YDR318W, strain mcm21, stronger effect = lower value 0.992 | locus YDR334W, strain swr1, stronger effect = lower value 1.02 | locus YDR335W, strain msn5, stronger effect = lower value 0.982 | locus YDR388W, stronger effect = lower value 0.991 | locus YDR392W, strain spt3, stronger effect = lower value 0.979 | locus YDR502C, strain sam2, stronger effect = lower value 0.983 | locus YEL003W, strain gim4, stronger effect = lower value 1.01 | locus YEL037C, strain rad23, stronger effect = lower value 1.02 | locus YEL061C, strain CIN8 (second series), stronger effect = lower value 1.02 | locus YEL061C, strain CIN8, stronger effect = lower value 0.987 | locus YER015W, strain faa2, stronger effect = lower value 0.997 | locus YER016W, strain bim1, stronger effect = lower value 0.989 | locus YER110C, stronger effect = lower value 0.994 | locus YER111C, strain swi4, stronger effect = lower value 1.02 | locus YER155C, strain BEM2 (second series), stronger effect = lower value 1 | locus YER155C, strain BEM2, stronger effect = lower value 1.02 | locus YER167W, strain BCK2, stronger effect = lower value 0.994 | locus YFR010W, strain ubp6, stronger effect = lower value 1.02 | locus YGL078C, strain dbp3, stronger effect = lower value 0.975 | locus YGL086W, strain mad1, stronger effect = lower value 1.01 | locus YGL167C, strain pmr1, stronger effect = lower value 1.01 | locus YGL173C, strain kem1, stronger effect = lower value 1.02 | locus YGL227W, strain vid30, stronger effect = lower value 1.03 | locus YGL240W, strain doc1, stronger effect = lower value 1.1 | locus YGL248W, strain PDE1, stronger effect = lower value 1 | locus YGL253W, strain hxk2, stronger effect = lower value 1.01 | locus YGR135W, strain pre9, stronger effect = lower value 0.974 | locus YGR252W, strain gcn5, stronger effect = lower value 1.06 | locus YHR013C, strain ard1, stronger effect = lower value 0.861 | locus YHR027C, strain rpn1, stronger effect = lower value 0.994 | locus YHR079C, strain IRE1 (second series), stronger effect = lower value 0.988 | locus YHR094C, strain hxt1, stronger effect = lower value 1 | locus YHR129C, strain ARP1, stronger effect = lower value 0.99 | locus YHR142W, strain chs7, stronger effect = lower value 1.01 | locus YHR200W, strain rpn10, stronger effect = lower value 0.988 | locus YIL066C, strain RNR3, stronger effect = lower value 0.984 | locus YIL073C, strain SPO22, stronger effect = lower value 0.801 | locus YIL125W, strain kgd1, stronger effect = lower value 0.992 | locus YIR030C, strain dcg1, stronger effect = lower value 1 | locus YJL092W, strain hpr5, stronger effect = lower value 1.02 | locus YJL095W, strain BCK1 (second series), stronger effect = lower value 1.02 | locus YJL115W, strain asf1, stronger effect = lower value 1.04 | locus YJL129C, strain trk1, stronger effect = lower value 0.901 | locus YJL134W, strain LCB3, stronger effect = lower value 0.984 | locus YJL154C, strain vps35, stronger effect = lower value 1.02 | locus YJL164C, strain tpk1, stronger effect = lower value 1.01 | locus YJL166W, strain qcr8, stronger effect = lower value 1.02 | locus YJL168C, strain set2, stronger effect = lower value 0.997 | locus YJL187C, strain SWE1 (second series), stronger effect = lower value 0.99 | locus YJL187C, strain SWE1, stronger effect = lower value 1.01 | locus YJR043C, strain POL32, stronger effect = lower value 0.977
0.882 (inactive) and 0.512 (active): locus YJL095W, strain BCK1, stronger effect = lower value
